The values below come from PubChem BioAssay (Tox21).

Results filed as inconclusive are left out. Values without a mark were called inactive. Calls of active or inactive are those of the source. The call rests on the fitted dose curve; in most records, active means well fitted activation curve with a large enough effect in the signal ratio in the repeat runs (not every such curve was filed as active); inconclusive means weak or mixed curves; inactive means flat fitted curve, though single readings scatter; the % refers to the signal ratio.
On the % scale 0 is the no-effect control and ±100 the full control effect.

A short description of this assay: qHTS assay to identify small molecule agonists of the hypoxia (HIF-1) signaling pathway (AID 1224846). The settings on record: HRE-bla ME-180 cells, beta-lactamase ratio, 17 h; series mostly up to 76.8 µM; activation: at the top concentration. The text has this:
U.S. Tox21 Program National Center for Advancing Translational Sciences [NCATS] NIH Chemical Genomics Center [NCGC] U.S. Environmental Protection Agency [EPA] National Institutes of Environmental Health Sciences [NIEHS] National Toxicology Program [NTP] U.S. Food and Drug Administration [FDA] Tox21 Assay Overview: Hypoxia-inducible factor-1 (HIF-1) is the major hypoxia-regulated transcription factor that controls cellular responses to low oxygen concentration. HIF-1 is composed of two subunits: hypoxia responsive HIF-1-alpha and constitutively expressed HIF-1-beta, which is also known as aryl hydrocarbon receptor nuclear translocator. During hypoxic conditions, HIF-1-alpha heterodimerizes with HIF-1-beta and translocates into the nucleus where the HIF-1 complex binds to the hypoxia-response element (HRE) and activates expression of target genes such as VEGF (vascular endothelial growth factor). The HIF-1 pathway is essential to normal growth and development, and is involved in the pathophysiology of cancer, inflammation, and ischemia. Using a beta-lactamase reporter-gene under control of the hypoxia response element, a cell-based assay [CellSensor(TM) HRE-bla ME-180 from Life Technologies, Carlsbad, CA] was used to measure hypoxia-induced signaling. Tox21 10K library compounds were measured for their ability to induce the reporter gene activity.
Tox21 Assay Protocol Summary: HRE-bla ME-180 cells were dispensed at 2,000 cells per well in 6 uL of assay medium containing 0.5% dialyzed FBS into black wall/clear-bottom 1536-well plates using a Multidrop Combi (Thermo Scientific, Waltham, MA) dispenser. After the assay plates were incubated at 37C and 5% CO2 for 5 hrs, 23 nL of compounds dissolved in DMSO, positive controls or DMSO only was transferred to each well of the assay plate using a Pintool station (Kalypsys, San Diego, CA). The assay plates were incubated at 37C and 5% CO2 for 17 hrs. One uL of LiveBLAzerTM B/G FRET substrate (CCF4-AM) (Life Technologies) was added to each well using a Flying Reagent Dispenser (Aurora Discovery, San Diego, CA).
On the technique in general: In qHTS, concentration-response curves come from the screen itself.
With `CC(C)(Cl)Cl`, the result was inactive.
Turning to `CCC12COCN1COC2`, the “activation” value was -0.0074%.
For the molecule `COC(=O)NS(=O)(=O)c1ccc(N)cc1`, the outcome was inactive.
On to `CC(Oc1ccc(Cl)cc1Cl)C(=O)O` (stereo not given), for which the result was inactive.
In the case of `C=CCO`, the result was inactive.
Regarding `O=NN1CCCC1`, the “activation” value was 0.0211%.
With `O=S(=O)(c1ccc(Cl)cc1)c1cc(Cl)c(Cl)cc1Cl`, the result was inactive.
Still for that read-out and setting: then `CCN(CC)c1ccccc1`, with “inactive”.
For `Clc1ccc(Cl)cc1`, the outcome was inactive.
On to `O=NN1CCCCCCC1`, for which the result was inactive.
Turning to `COP(N)(=O)SC` (stereo not given), the outcome was inactive.
For the molecule `CC(C)C#N`, the result was inactive.
On to `C1CC2OC2CC1C1CO1` (stereo not given), for which the outcome was inactive.
On to `CCc1cccc(C)c1N(C(=O)CCl)C(C)COC` (stereo not given), for which the outcome was inactive.
`CCCN(CCC)N=O`: the outcome was inactive.
`O=C(O)c1ccccn1`: the result was inactive.
`CN1C(=O)CN=C(c2ccccc2)c2cc(Cl)ccc21`: the result was inactive.
Take `Cc1cc(-c2cc(C)c(N)c(C)c2)cc(C)c1N`: the outcome was inactive.
Regarding `CC(Br)C(=O)O` (stereo not given), the result was inactive.
For the molecule `CCCC1COC(Cn2cncn2)(c2ccc(Cl)cc2Cl)O1` (stereo not given), the result was inactive.
Same read-out and setting: as for `COc1ccc2c3c1O[C@H]1[C@@H](O)C=C[C@H]4[C@@H](C2)N(C)CC[C@@]341`, the entry is “inactive”.
Consider `O=c1ccc(=O)[nH][nH]1`, for which the outcome was inactive.
Regarding `CCCCCCCCCCCC#N`, the outcome was inactive.
For the molecule `C[C@]12CC[C@H]3[C@@H](CC[C@@]45O[C@@H]4C(O)=C(C#N)C[C@]35C)[C@@H]1CC[C@@H]2O`, the “activation” value is -0.996% [at 35.5 µM].
For the molecule `CCCCN(CC)C(=O)SCCC`, the result was inactive.
In the case of `NCC(O)c1ccc(O)cc1` (stereo not given), the outcome was inactive.
Still for that read-out and setting: then `c1ccc2c(c1)oc1ccccc12`, with “inactive”; and `O=[N+]([O-])c1ccccc1`, with “inactive”; and `O=[N+]([O-])c1ccc([As](=O)(O)O)cc1`, with “inactive”.
Still for that read-out and setting: as for `BrCCBr`, the entry is “inactive”; as for `Nc1ccc(Cc2ccc(N)cc2)cc1`, “inactive”.
For the molecule `COC(=O)NC(=S)Nc1ccccc1NC(=S)NC(=O)OC`, the outcome was inactive.
`c1ccc(OP(Oc2ccccc2)Oc2ccccc2)cc1`: the result was inactive.
Turning to `O=[N+]([O-])c1ccc(Oc2ccc(Cl)cc2Cl)cc1`, the “activation” value was 2.2%.
`CC(C)OC(=O)Nc1ccccc1`: the outcome was inactive.
Consider `CCCCCCCCCl`, for which the outcome was inactive.
On the same count and under the same terms, then `C=CC(N)=O`, with “inactive”.
On to `c1cc2c3c(cccc3c1)CC2`, for which the outcome was inactive.
Regarding `CC(=O)C=C(C)C`, the result was inactive.
Take `CC1C=[C-]C=C1.[C-]#[O+].[C-]#[O+].[C-]#[O+].[Mn]`: the outcome was inactive.
